Source: the supplement of paper PMC3334620
Whole data set: some 33,000 sequences, median “E-score (-0.5 to 0.5)” near -0.012, cut for the highest 2% near 0.29. Only a selection was taken, and the highest values are over-represented in it overall.

Molecular target: T1, Ybr033w (UniProt P38073)
T1 sequence: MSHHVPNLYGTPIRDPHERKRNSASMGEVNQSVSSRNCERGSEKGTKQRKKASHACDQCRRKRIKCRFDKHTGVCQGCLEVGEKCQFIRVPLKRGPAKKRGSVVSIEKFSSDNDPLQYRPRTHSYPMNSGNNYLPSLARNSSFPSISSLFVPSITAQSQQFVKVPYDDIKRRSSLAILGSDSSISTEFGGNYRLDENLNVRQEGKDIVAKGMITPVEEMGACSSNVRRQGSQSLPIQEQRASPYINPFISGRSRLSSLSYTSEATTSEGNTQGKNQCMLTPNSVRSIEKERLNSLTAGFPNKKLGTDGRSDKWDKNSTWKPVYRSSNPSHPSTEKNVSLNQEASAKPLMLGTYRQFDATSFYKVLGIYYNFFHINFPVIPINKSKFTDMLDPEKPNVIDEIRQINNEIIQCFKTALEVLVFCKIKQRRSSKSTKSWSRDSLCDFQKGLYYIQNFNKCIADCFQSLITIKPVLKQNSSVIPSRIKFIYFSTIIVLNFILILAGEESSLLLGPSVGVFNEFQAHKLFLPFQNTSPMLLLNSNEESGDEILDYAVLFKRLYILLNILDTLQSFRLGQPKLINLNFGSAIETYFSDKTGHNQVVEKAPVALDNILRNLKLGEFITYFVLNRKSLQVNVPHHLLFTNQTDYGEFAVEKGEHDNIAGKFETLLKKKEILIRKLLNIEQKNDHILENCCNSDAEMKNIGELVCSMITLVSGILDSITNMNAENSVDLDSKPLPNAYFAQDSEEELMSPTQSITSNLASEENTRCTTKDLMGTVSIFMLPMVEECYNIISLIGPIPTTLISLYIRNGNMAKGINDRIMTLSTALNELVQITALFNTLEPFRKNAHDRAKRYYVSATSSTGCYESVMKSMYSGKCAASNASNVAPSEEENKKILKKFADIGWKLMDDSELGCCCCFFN
Assay: PBM E-score (8-mer binding enrichment) (E-score (-0.5 to 0.5)); higher = stronger / more preferred TF binding
Details: protein concentration: 200 nM; construct: GST-full length
Experimental: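 Universal 'all 10-mer' protein binding microarrays (Agilent AMADID 015681) probed with GST-tagged S. cerevisiae TFs (full-length or DBD) made by in vitro transcription/translation (PURExpress), about 100-200 nM. Bound TF was detected with fluorescent anti-GST. Each ungapped 8-mer (which stands for itself and its reverse complement) is scored by the PBM enrichment score (E-score), a modified Wilcoxon-Mann-Whitney statistic from -0.5 to +0.5, computed with the Universal PBM Analysis Suite. Scale: above 0.35 generally sequence-specific binding.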

Row | Sequence | PBM E-score
1 | ACAATATA | 0.264
2 | GCGCGCGA | 0.111
3 | CCGCCAGA | -0.0108
4 | CTCGCAAC | -0.052
5 | TAATTTCA | 0.289
6 | ATTATTTG | 0.335
7 | CCAAGCGA | -0.0712
8 | GGAATAAA | 0.296
9 | ATATGCAT | 0.02
10 | ATAGAGCG | -0.117
11 | CGAGTGCC | -0.198
12 | AATATTGG | 0.047
13 | ATTAAACG | 0.27
14 | CAATTTCC | 0.195
15 | ACCAAGTC | 0.139
16 | ACGGAATA | 0.351
17 | AAATTAGG | 0.138
18 | CTGAGCAA | -0.0556
19 | ATTTTACG | 0.328
20 | CATAAATA | 0.169
21 | ACATTGCG | 0.0729
22 | CCGGAACC | -0.16
23 | AATGCAAA | 0.274
24 | CCCGGTTC | -0.0468
25 | TAATAAGA | 0.184

Row | Sequence | PBM E-score
26 | ATGTTCCG | 0.458
27 | AACAATTC | 0.205
28 | ATGTGGCG | -0.018
29 | ATACAAAG | 0.298
30 | CGATACAA | 0.165
31 | AAACCAAT | 0.272
32 | ATTGATGG | 0.213
33 | CCTAGATA | -0.0707
34 | GACACACC | -0.0728
35 | AATATACA | 0.316
36 | GGGATAGA | -0.196
37 | AAATTATG | 0.227
38 | ATATTACG | 0.333
39 | GCTTAACA | 0.0687
40 | GGGATCAA | 0.242
41 | TGATAACA | 0.176
42 | AACGACTC | -0.219
43 | GATCTGCA | -0.215
44 | ACAGCCCG | -0.175
45 | ACTTAATC | 0.275
46 | AGAAACCC | 0.0994
47 | ATGGTCAA | 0.198
48 | GGATTATA | 0.244
49 | GGGCTGAA | 0.0197
50 | AATTTAAT | 0.319

Row | Sequence | PBM E-score
51 | TATTAACA | 0.291
52 | CGGAATAA | 0.468
53 | ATCCACAT | 0.224
54 | ATATAATA | 0.34
55 | GAATATGA | 0.203
56 | AGTACAAG | 0.0813
57 | GAAACTTC | 0.112
58 | GGTATTTA | 0.125
59 | AGAAATTC | 0.178
60 | AATAGTTG | 0.207
61 | ATCATTAG | 0.16
62 | AGATGAAA | 0.0735
63 | AAATTTAC | 0.263
64 | CCCAAAAA | -0.19
65 | GATTAACA | 0.396
66 | ATTATCGA | 0.0687
67 | CACTCGCA | -0.00609
68 | TATAAACA | 0.247
69 | ATTTCCGG | 0.298
70 | AATATTGA | 0.329
71 | CTGGTCCA | -0.17
72 | GGGATTAA | 0.411
73 | ATGCGGCA | -0.0591
74 | ATTGCCAA | -0.00029
75 | AAGTACTG | 0.112

Row | Sequence | PBM E-score
76 | CAGGGTAC | -0.158
77 | TATTTACA | 0.21
78 | CAAAGTTA | 0.279
79 | ATTAACAC | 0.368
80 | TGCTACCA | -0.0533
81 | ATTTATCG | 0.0834
82 | GGCCTACC | -0.113
83 | CACTGTTC | -0.00287
84 | CTGTTGCC | -0.136
85 | CTGTCTCC | 0.00722
86 | AGGATTCA | 0.114
87 | GTATTTTA | 0.23
88 | AATAGGAT | 0.295
89 | CTAATCTC | -0.0112
90 | ACAATTAT | 0.328
91 | AATTAATG | 0.273
92 | ATAAATTC | 0.308
93 | GATTTCGA | -0.0493
94 | GAATATAC | 0.141
95 | TAATTATA | 0.382
96 | CTCATTAA | 0.23
97 | CACACTAG | 0.0753
98 | GAATTATC | 0.305
99 | AACAAGGA | 0.12
100 | CCAAATTA | 0.269

Row | Sequence | PBM E-score
101 | ATACCTAT | 0.102
102 | CCTTGAAA | 0.0714
103 | CATAATTA | 0.284
104 | CAGGCGGA | 0.122
105 | ATTGTAGA | 0.295
106 | AAACTAGG | 0.0193
107 | TCTCGACA | 0.0966
108 | ATTGAAAT | 0.296
109 | GACGATTA | -0.0748
110 | CAGATATG | -0.0501
111 | GTAGTAAA | 0.188
112 | CTGGATTA | 0.309
113 | AACAAACC | 0.105
114 | CTGTAGGA | 0.0305
115 | ACAATTAG | 0.0047
116 | GTATTTAA | 0.267
117 | AGTAATAA | 0.18
118 | AATGTGAC | 0.0448
119 | ACGACCAT | -0.108
120 | GCTTTCCC | -0.253
121 | AATAGGAA | 0.29
122 | AAAAGCCA | 0.3
123 | ATGAACAC | 0.0659
124 | GAATAATC | 0.379
125 | ATGTGTTA | 0.163

Row | Sequence | PBM E-score
126 | ACCACCGC | -0.197
127 | ATTATAAT | 0.205
128 | TACACTAA | 0.0217
129 | TAAAGGAA | 0.162
130 | TCCAACGA | -0.0709
131 | AGTCACAT | 0.0586
132 | TCGGATAA | 0.335
133 | ATCCTGGC | -0.0209
134 | ATCATGAC | 0.0647
135 | GATCGACC | 0.0146
136 | GGGGGAAA | -0.124
137 | CATTTACA | 0.197
138 | GATTCCGA | 0.129
139 | ATAAATTA | 0.375
140 | AGAAAATA | 0.314
141 | ATTAAATG | 0.347
142 | GGGGGTAC | -0.254
143 | CGTCCACG | -0.133
144 | GTGCGCAC | 0.0505
145 | ATATATAG | 0.332
146 | TATCAATA | 0.257
147 | CTTGCATC | -0.144
148 | AGTAGATC | 0.164
149 | ATATCTTC | 0.218
150 | AGAACAAA | 0.33

Row | Sequence | PBM E-score
151 | CATTATCC | 0.224
152 | AAGTCCAC | -0.0692
153 | AATTTTAC | 0.282
154 | TATTAAGA | 0.168
155 | AAATTGAC | 0.108
156 | TAATATGA | 0.284
157 | CATATACC | -0.165
158 | ACTCAGAA | 0.11
159 | GGATATTA | 0.144
160 | AGCTAATA | 0.078
161 | GCGGATGA | 0.0612
162 | AGATAATG | 0.181
163 | AGTTAGAA | 0.0705
164 | CGATAAAA | 0.14
165 | TGAATTAA | 0.226
166 | GGCGACCC | -0.301
167 | TATAAATA | 0.289
168 | ACAATAAA | 0.14
169 | ATAGTAAC | 0.116
170 | ACAGTCGC | -0.136
171 | ATTACTAA | 0.225
172 | GAGCTGCA | -0.284
